In PubChem BioAssay (EPA / NIEHS):
Active and inactive are the calls of the source. Rule for the calls: active = hit-call score of the fitted dose curve at least 0.9, where 1 is the maximum; inactive = score below 0.9.

Assay: ATG_TGFb_CIS: Attagene CIS-FACTORIAL HepG2 Assay for human Transforming Growth Factor (TGF) (AID 2282967)
Settings: HepG2 Attagene CIS TGFb reporter, mRNA transcription; actives raise or lower the signal
Protocol: ATG_CIS is a cell-based, multiplexed-readout assay that uses HepG2, a human liver cell line, with measurements taken at 24 hours after chemical dosing in a 24-well plate.ATG_TGFb_CIS is one of 52 assay component(s) measured or calculated from the ATG_CIS assay. It is designed to make measurements of mRNA induction, a form of inducible reporter, as detected with fluorescence intensity signals by Reverse transcription polymerase chain reaction (RT-PCR) and Capillary electrophoresis technology.Data from the assay component ATG_TGFb_CIS was analyzed into 1 assay endpoint. This assay endpoint, ATG_TGFb_CIS, was analyzed with bidirectional fitting relative to DMSO as the negative control and baseline of activity. Using a type of inducible reporter, measures of mRNA for gain or loss-of-signal activity can be used to understand the reporter gene at the transcription factor-level as they relate to the gene TGFB1. Furthermore, this assay endpoint can be referred to as a primary readout, because this assay has produced multiple assay endpoints where this one serves a reporter gene function. To generalize the intended target to other relatable targets, this assay endpoint is annotated to the growth factor intended target family, where the subfamily is transforming growth factor beta.
Human liver HepG2 cells are transiently transfected with multiple reporter transcription units (MRTUs) in 6-well plates using FuGene 6 reagent (Roche; 3 ml FuGene/1 mg DNA). The MRTU constructs are regulated by a cis-regulating element (promoter). […] A major difference between the CIS and TRANS system is that in CIS activities of endogenous TFs are measured, whereas the TRANS assay evaluates changes in activities of exogenous, chimeric NR-Gal4 proteins. […] At the end of 24 hour incubation, total RNA was isolated using TriZol reagent (Invitrogen). The isolated RNA is then reverse-transcribed using oligo(dT) primer and Mo-MLV reverse transcriptase (Invitrogen) with DNAse I (Ambion) treatment for 30 min. The one-tenth of the produced cDNA was amplified by PCR using Taq DNA polymerase (Invitrogen) and two reporter sequence-specific primers. The PCR products were fluorescently labeled by primer extension with 6-arboxyfluorescein (6-FAM) 5'-labeled reporter sequence-specific primer (2 min at 95 C, 20 s at 68 C and 10 min at 72 C) and these products were digested with 5U of HpaI (New England Biolabs) for 2h at 37 C. The fragments were purified using Qiaquick PCR columns (Qiagen), analyzed on an ABI 3130xL genetic analyzer (Applied Biosystems) with peak positions identified by using a set of X-rhodamine (ROX)-labeled MapMarker1000 molecular weight standards (BioVentures). The raw capillary electrophoresis data was processed using Attagraph software (Attagene).

outcome, inactive:
c1cc(N(CC2CO2)CC2CO2)ccc1Cc1ccc(N(CC2CO2)CC2CO2)cc1 (stereo not given), O=C(O)/C=C/C(=O)O, CCCCNC(N)=O, NC(=O)c1ccc([N+](=O)[O-])cc1Cl, CCCCCCOC(=O)CCCCCCCC(=O)OCCCCCC, CCO[Si](OCC)(OCC)c1ccccc1, CC/C=C\CC1=C(C)CCC1=O, O=C(O)c1cc(Cl)cc(Cl)c1O, CCCC[N+]1(C)CCCC1, O=C(C1CCCCC1)N1CC(=O)N2CCc3ccccc3C2C1 (stereo not given), CC/C=C\CCCCCO, CCCCCC1CCCC(=O)O1 (stereo not given), COCCCN, CCc1cc(C(N)=S)ccn1, COc1ccc2ccccc2c1, c1ccc2c(c1)Oc1ccccc1S2, CCCCCCCCCCC1CO1 (stereo not given), CCCCCCCCCCCCCC, COC(=O)CCSCCC(=O)OC, Nc1ccc(S(=O)(=O)Nc2cnc3ccccc3n2)cc1, O=[N+]([O-])c1ccc2nc[nH]c2c1, CC(C)CC(=O)O, Oc1cccc2ccccc12, C=C1CC[C@H]2C[C@@H]1C2(C)C, CC(C)CC(=O)CC(C)CC(C)C (stereo not given), CCCCn1cc[n+](C)c1, O=C(OCc1ccccc1)c1ccccc1, CC/C=C/CCO, CC1(C)S[C@@H]2[C@H](NC(=O)[C@H](N)c3ccccc3)C(=O)N2[C@H]1C(=O)O, CC(=O)Nc1c(I)c(NC(C)=O)c(I)c(C(=O)O)c1I, O=C(CC(C(=O)OC1CCCCC1)S(=O)(=O)O)OC1CCCCC1 (stereo not given), CN(C)N=Nc1ccccc1, CCOC(=O)c1ccccc1, CN(C)CCCN1c2ccccc2CCc2ccc(Cl)cc21, CC1=CCCC(C)(C)C12CCC(C)O2 (stereo not given), CN(C)CCC(c1ccc(Cl)cc1)c1ccccn1 (stereo not given), CCOc1ccc2c(c1)C(C)CC(C)(C)N2 (stereo not given), CCOC(=O)CC(=O)OCC

AC50, active:
c1cc[c]([Bi]([c]2ccccc2)[c]2ccccc2)cc1 40.4 µM, CCCCCC[C@@H](O)C/C=C\CCCCCCCC(=O)O 115 µM
